Read-out in experiment [1]: Vascular endothelial growth factor receptor 2 (Homo sapiens) (UniProt P35968)
Description: BSK_4H_VEGFRII: BioMAP Diversity Plus: 4H Assay for Vascular endothelial growth factor receptor 2 (VEGFR2) Biomarker Activity (AID 2283031).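 For AC50: cell-surface VEGFR2 protein level quantified by ELISA.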 As to conditions: primary human endothelial cells (HUVEC); actives raise or lower the signal. The procedure, abridged:
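Primary human umbilical vein endothelial cells (4H system), 24 h exposure; cell-surface VEGFR2 measured by ELISA. Bidirectional fitting versus DMSO; cytotoxicity checked in parallel by SRB total-protein staining.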

Read-out in experiment [2]: Human Leukocyte Antigen - DR isotype (HLADR), HLA-DRA (gene 3122)
Description: BSK_BE3C_HLADR: BioMAP Diversity Plus: BE3C Assay for Human Leukocyte Antigen - DR isotype (HLADR) Biomarker Activity (AID 2283032). The settings on record: primary human bronchial epithelial cells; actives raise or lower the signal. The method in brief:
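ELISA read-out of HLA-DR on human lung bronchial epithelial primary cells, measured 24 h post-dosing. Both increases and decreases were scored relative to DMSO vehicle.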

Read-out in experiment [3]: Vascular cell adhesion molecule 1 (VCAM1), VCAM1 (gene 7412)
Description: BSK_4H_VCAM1: BioMAP Diversity Plus: 4H Assay for Vascular cell adhesion molecule 1 (VCAM1) Biomarker Activity (AID 2283033).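 For outcome: cell-surface VCAM-1 protein measured by ELISA.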 The settings on record: primary human endothelial cells (HUVEC); actives raise or lower the signal. The procedure, abridged: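 ELISA read-out of VCAM-1 on human umbilical vein endothelium 24 hours after chemical dosing; gain or loss of signal was fitted relative to DMSO, with sulforhodamine B staining of parallel cultures flagging overt cytotoxicity.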

Read-out in experiment [4]: Interferon-gamma inducible Protein 10 (IP10), CXCL10 (gene 3627)
The experiment can be described thus: BSK_BE3C_IP10: BioMAP Diversity Plus: BE3C Assay for Interferon-gamma inducible Protein 10 (IP10) Biomarker Activity (AID 2283034). As to conditions: primary human bronchial epithelial cells; actives raise or lower the signal. The procedure, abridged:
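Chemical is dosed onto human lung bronchial epithelial primary cells, cultures are incubated 24 h, and IP-10 is then quantified by ELISA. Gain or loss of signal is fitted in both directions relative to DMSO.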

Read-out in experiment [5]: Monokine induced gamma interferon (MIG), CXCL9 (gene 4283)
Description: BSK_BE3C_MIG: BioMAP Diversity Plus: BE3C Assay for Monokine induced gamma interferon (MIG) Biomarker Activity (AID 2283035). As to conditions: primary human bronchial epithelial cells; actives raise or lower the signal. The procedure, abridged: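 MIG level was determined by ELISA after 24 h chemical treatment of primary human bronchial epithelial cells. Values were fitted bidirectionally with DMSO as the negative control and activity baseline.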

Read-out in experiment [6]: Transforming growth factor beta 1 (TGFb1), TGFB1 (gene 7040)
The experiment can be described thus: BSK_BE3C_TGFb1: BioMAP Diversity Plus: BE3C Assay for Transforming growth factor beta 1 (TGFb1) Biomarker Activity (AID 2283036;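 for outcome: TGF-b1 protein level measured by ELISA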). The settings on record: primary human bronchial epithelial cells; actives raise or lower the signal. The procedure, abridged:
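Primary human lung bronchial epithelial cells; compound exposure 24 h; TGF-b1 by ELISA; bidirectional fit, DMSO baseline. Parallel SRB total-protein staining for cytotoxicity.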

Read-out in experiment [7]: Plasminogen activator inhibitor-1 (PAI1), SERPINE1 (gene 5054)
Description: BSK_BE3C_PAI1: BioMAP Diversity Plus: BE3C Assay for Plasminogen activator inhibitor-1 (PAI1) Biomarker Activity (AID 2283037). As to conditions: primary human bronchial epithelial cells; actives raise or lower the signal. The procedure, abridged: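 Primary human lung bronchial epithelial cells; chemical dosing; 24 h; PAI-1 measured by ELISA; bidirectional fit referenced to DMSO as negative control.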

Read-out in experiment [8]: urokinase plasminogen activator (uPA), PLAU (gene 5328)
Description: BSK_BE3C_uPA: BioMAP Diversity Plus: BE3C Assay for urokinase plasminogen activator (uPA) Biomarker Activity (AID 2283038).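 For outcome: uPA protein level quantified by ELISA in cell cultures; uPA read one day after compound addition.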 As to conditions: primary human bronchial epithelial cells; actives raise or lower the signal. The procedure, abridged: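 Primary human bronchial epithelial cells, uPA measured by ELISA 24 h after dosing. Bidirectional change relative to DMSO; cytotoxicity checked in parallel cultures by sulforhodamine B total-protein staining.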

Read-out in experiment [9]: Urokinase-type plasminogen activator receptor (uPAR), PLAUR (gene 5329)
Description: BSK_BE3C_uPAR: BioMAP Diversity Plus: BE3C Assay for Urokinase-type plasminogen activator receptor (uPAR) Biomarker Activity (AID 2283039).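 For outcome: uPAR protein level measured by ELISA on the cells; cells exposed to compound for one day before measurement.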 As to conditions: primary human bronchial epithelial cells; actives raise or lower the signal. The procedure, abridged:
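Human bronchial epithelial primary cells; chemical exposure 24 h; uPAR by ELISA; bidirectional fit vs DMSO control.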

Read-out in experiment [10]: Interleukin-6 (IL6), IL6 (gene 3569)
The experiment can be described thus: BSK_CASM3C_IL6: BioMAP Diversity Plus: CASM3C Assay for Interleukin-6 (IL6) Biomarker Activity for (AID 2283040). The settings on record: primary human coronary artery smooth muscle cells; actives raise or lower the signal.

Read-out in experiment [11]: Tissue plasminogen activator (tPA), PLAT (gene 5327)
The experiment can be described thus: BSK_BE3C_tPA: BioMAP Diversity Plus: BE3C Assay for Tissue plasminogen activator (tPA) Biomarker Activity (AID 2283041).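 For outcome: tPA level quantified by ELISA one day after compound addition.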 As to conditions: primary human bronchial epithelial cells; actives raise or lower the signal. The procedure, abridged:
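Primary human lung bronchial epithelial cultures receive test chemical; after 24 h, tPA is quantified by ELISA, and gain or loss of signal is fitted bidirectionally relative to DMSO baseline.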

Read-out in experiment [12]: Interleukin-8 (IL8), CXCL8 (gene 3576)
Description: BSK_CASM3C_IL8: BioMAP Diversity Plus: CASM3C Assay for Interleukin-8 (IL8) Biomarker Activity (AID 2283042).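 Note: IL-8 protein level quantified by ELISA.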 The settings on record: primary human coronary artery smooth muscle cells; actives raise or lower the signal.

Read-out in experiment [13]: Human Leukocyte Antigen - DR isotype (HLADR), HLA-DRA (gene 3122)
Description: BSK_CASM3C_HLADR: BioMAP Diversity Plus: CASM3C Assay for Human Leukocyte Antigen - DR isotype (HLADR) Biomarker Activity (AID 2283043).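 Note: cell-surface HLA-DR protein level quantified by ELISA.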 As to conditions: primary human coronary artery smooth muscle cells; actives raise or lower the signal.

Read-out in experiment [14]: Macrophage colony-stimulating factor (MCSF), CSF1 (gene 1435)
The experiment can be described thus: BSK_CASM3C_MCSF: BioMAP Diversity Plus: CASM3C Assay for Macrophage colony-stimulating factor (MCSF) Biomarker Activity (AID 2283044).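 Note: M-CSF protein amount quantified by ELISA after 24 h exposure.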 As to conditions: primary human coronary artery smooth muscle cells; actives raise or lower the signal.

Read-out in experiment [15]: Low-density lipoprotein receptor (LDLR), LDLR (gene 3949)
The experiment can be described thus: BSK_CASM3C_LDLR: BioMAP Diversity Plus: CASM3C Assay for Low-density lipoprotein receptor (LDLR) Biomarker Activity (AID 2283045).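 Note: LDLR protein level on the cell surface quantified by ELISA.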 The settings on record: primary human coronary artery smooth muscle cells; actives raise or lower the signal.

Read-out in experiment [16]: Monocyte Chemoattractant Protein-1 (MCP1), CCL2 (gene 6347)
Description: BSK_CASM3C_MCP1: BioMAP Diversity Plus: CASM3C Assay for Monocyte Chemoattractant Protein-1 (MCP1) Biomarker Activity (AID 2283046).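 Note: MCP-1 level quantified by ELISA 24 h after dosing.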 The settings on record: primary human coronary artery smooth muscle cells; actives raise or lower the signal.

Experiment [17] can be described thus: BSK_CASM3C_Proliferation: Cell Proliferation Assessment in the BioMAP Diversity Plus: CASM3C Assay (AID 2283047).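 Note: sulforhodamine B total protein stain as relative cell number at 560 nm; sub-confluent cells exposed 48 h before staining; fitted both ways against DMSO so gain or loss of cell number.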 The settings on record: primary human coronary artery smooth muscle cells.
Read-out in experiment [18]: Monokine induced gamma interferon (MIG), CXCL9 (gene 4283)
The experiment can be described thus: BSK_CASM3C_MIG: BioMAP Diversity Plus: CASM3C Assay for Monokine induced gamma interferon (MIG) Biomarker Activity (AID 2283048).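 Note: MIG protein level measured by ELISA.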 The settings on record: primary human coronary artery smooth muscle cells; actives raise or lower the signal.

Read-out in experiment [19]: serum amyloid A (SAA), SAA1 (gene 6288)
Description: BSK_CASM3C_SAA: BioMAP Diversity Plus: CASM3C Assay for serum amyloid A (SAA) Biomarker Activity (AID 2283049).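 Note: SAA protein level quantified by ELISA.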 The settings on record: primary human coronary artery smooth muscle cells; actives raise or lower the signal.

Experiment [20] can be described thus: BSK_CASM3C_SRB: Viability Assessment in the BioMAP Diversity Plus: CASM3C Assay (AID 2283050).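 Note: total protein by SRB staining as cytotoxicity measure in parallel cultures.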 As to conditions: primary human coronary artery smooth muscle cells.

Active and inactive are the calls of the source. Rule for the calls: active = hit-call score of the fitted dose curve at least 0.9, where 1 is the maximum; inactive = score below 0.9.

As a reminder, the AC50 is the concentration giving half of the maximal activity seen. With `O=S1OCC2C(CO1)C1(Cl)C(Cl)=C(Cl)C2(Cl)C1(Cl)Cl` (stereo not given), the concentration at half-maximal activity (AC50) in experiment [1] was 34.8 µM (active); in experiment [2], 26.6 µM (active); in experiment [3], 36.5 µM (active); in [4], 17.8 µM (active); in [5], 34.4 µM (active); in experiment [6], 39.1 µM (active). Further, the half-maximal activity concentration (AC50) in experiment [7] was 28.8 µM (active); in experiment [8], 30.3 µM (active); in experiment [9], 30.7 µM (active); in experiment [11] it was 21.5 µM (active); in experiment [12], 29.6 µM (active); in experiment [13] it was 32.5 µM (active). Further, the AC50 in experiment [14] was 31.5 µM (active); in experiment [16], 31.7 µM (active); in experiment [17], 32.7 µM (active); in experiment [18], 32.1 µM (active); in experiment [19], 32.7 µM (active); in [20], 32.4 µM (active). The result in experiment [10] and in [15] was inactive.
As for `CNC(=O)Oc1cccc(N=CN(C)C)c1`, the result in experiment [1], in experiment [3], in experiment [4], in [5], in [6] and in experiment [7] was inactive. Moreover, the outcome in experiment [8], in [9], in experiment [10], in experiment [11], in [12] and in [13] was inactive. Besides, the result in experiment [14], in experiment [15], in experiment [16], in experiment [17], in experiment [18] and in [19] was inactive. In experiment [20], the outcome was inactive. Also, the AC50 in experiment [2] was 26.6 µM (active).
As for `O=C(Nc1ccccc1)Nc1cnns1`, the outcome in experiment [1], in experiment [2], in experiment [3], in [4], in experiment [5] and in experiment [6] was inactive. Also, the result in [7], in experiment [8], in experiment [9], in [10], in [11] and in experiment [12] was inactive. The result in experiment [13], in [14], in experiment [15], in experiment [16], in [17] and in experiment [18] was inactive. The outcome in [19] and in experiment [20] was inactive.
With `COP(=O)(OC)OC=C(Cl)Cl`, the result in experiment [1], in [2], in experiment [3], in [4], in experiment [5] and in experiment [6] was inactive. The outcome in experiment [8], in experiment [10], in [11], in experiment [12], in experiment [13] and in [14] was inactive. In addition, the outcome in [15], in experiment [16], in experiment [18], in experiment [19] and in [20] was inactive. The AC50 in [7] was 20 µM (active); in experiment [9], 6.12 µM (active); in [17] it was 8.32 µM (active).
As for `C[C@H]1[C@H](c2ccc(Cl)cc2)SC(=O)N1C(=O)NC1CCCCC1`, the outcome in [1], in [4], in experiment [5], in [6], in [8] and in experiment [9] was inactive. For the same compound, the outcome in [11], in experiment [12], in [13], in experiment [14], in [15] and in [16] was inactive. Further, the outcome in [18], in [19] and in [20] was inactive. Moreover, the AC50 was 12.6 µM (active) in experiment [2]; 7.61 µM (active) in [3]; 10.6 µM (active) in [7]; 7.98 µM (active) in [10]; 20 µM (active) in experiment [17].
As to `O=C1c2ccccc2C(=O)N1SC(Cl)(Cl)Cl`, the result in experiment [1], in [3], in [11], in experiment [15] and in [19] was inactive. The AC50 in experiment [2] was 30.6 µM (active); in experiment [4], 35 µM (active); in experiment [5] it was 35.7 µM (active); in experiment [6], 31.6 µM (active); in [7], 20 µM (active); in [8] it was 28.7 µM (active). In addition, the AC50 is 34.7 µM (active) in experiment [9]; 30.3 µM (active) in experiment [10]; 38.6 µM (active) in [12]; 28.7 µM (active) in experiment [13]; 16 µM (active) in experiment [14]; 30 µM (active) in experiment [16]. Also, the AC50 was 18.8 µM (active) in [17], 30.4 µM (active) in experiment [18] and 29 µM (active) in experiment [20].

The record behind these values is PubChem BioAssay (EPA / NIEHS).
